Measured values taken from PubChem BioAssay (NCI).
The panel holds about 83,000 compounds, 20% with a hit somewhere; the sample as a whole holds those more often.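 Cells were grown in 96-well plates and exposed to the test compound at a single concentration for 48 hours; results are reported as percent growth, with values below 10 considered active.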 Values without a mark were called inactive. Calls of active or inactive are those of the source.

What was measured:
Test in all cases: NCI-60 one-dose screen, 48 h (100 = growth as untreated, 0 = no growth, -100 = all killed)
NCI-H23 lung = settings: 10 µM unless noted
NCI-H226 lung = settings: 10 µM unless noted
NCI-H322M lung = settings: 10 µM unless noted
HOP-62 NSCLC = settings: 10 µM unless noted
NCI-H460 lung = settings: 10 µM unless noted
HOP-92 NSCLC = settings: 10 µM unless noted
NCI-H522 lung = settings: 10 µM unless noted
A549/ATCC NSCLC = settings: 10 µM unless noted
786-0 renal = settings: 10 µM unless noted
COLO 205 colon = settings: 10 µM unless noted
DU-145 prostate = settings: 10 µM unless noted
K-562 leukemia = settings: 10 µM unless noted
MALME-3M melanoma = settings: 10 µM unless noted
MDA-MB-231 breast = settings: 10 µM unless noted
RXF 393 renal = settings: 10 µM unless noted
SF-268 CNS = settings: 10 µM unless noted
SF-295 CNS = settings: 10 µM unless noted
SF-539 CNS = settings: 10 µM unless noted
UACC-257 melanoma = settings: 10 µM
M14 melanoma = settings: 10 µM unless noted

Structure (SMILES) | growth (NCI-H23 lung) | growth (NCI-H226 lung) | growth (NCI-H322M lung) | growth (HOP-62 NSCLC) | growth (NCI-H460 lung) | growth (HOP-92 NSCLC) | growth (NCI-H522 lung) | growth (A549/ATCC NSCLC) | growth (786-0 renal) | growth (COLO 205 colon) | growth (DU-145 prostate) | growth (K-562 leukemia) | growth (MALME-3M melanoma) | growth (MDA-MB-231 breast) | growth (RXF 393 renal) | growth (SF-268 CNS) | growth (SF-295 CNS) | growth (SF-539 CNS) | growth (UACC-257 melanoma) | growth (M14 melanoma)
Nc1ccc(-c2nnc(SCc3ccc(O)c4ncccc34)n2-c2ccccc2)cc1 | 13.2% | 44% | 23.7% | 17% | 5.71% (active) | -21% (active) | 17.5% | 14.1% | 19.9% | 4.41% (active) | 24.1% | 15.9% | 5.24% (active) | 17% | 13.5% | 23.3% | 0.907% (active) | 10.5% | 3.16% (active) | 14.9%
CN(c1ccc(Cl)cc1)S(=O)(=O)c1ccc(-c2cnc(C3CC3)o2)cc1 | 23.8% | 14.5% | 55% | 45.6% | 8.85% (active) | 63.9% | 30.8% | 24.3% | 31.9% | -7.11% (active) | 15.9% | 10.4% | 77.8% | 22.3% | 46.5% | 40.2% | 18% | 10.4% | 66.1% | 24.9%
COc1ccc(-c2ccc3c4c(cccc24)C(=O)N(N2C(=O)c4cccc5cccc(c45)C2=O)C3=O)cc1 | 96.1% | 101% | 102% | 92.7% | 102% | 75.6% | 97.1% | 107% | 99.2% | 103% | 112% | 86.4% | 93.1% | 83.7% | 108% | 97.8% | 105% | 95.7% | 105% | 94.1%
CCCCCCNC(=O)Oc1ccc(/C(=C(\C)c2ccc(Cl)cc2)c2ccc(OCCN(C)C)cc2)cc1 | 76.3% | 101% | 78.1% | 75.5% | 6.53% (active) | 38.4% | 83.5% | 72.7% | 39.8% | 11.6% | 83.4% | 4.21% (active) | -33.7% (active) | 58.5% | 46% | 65.4% | 84.8% | 42% | 18.9% | 3.61% (active)
COc1ccc(N2CCN(C(=O)CSc3ccc(-c4nc5cc(C)c(C)cc5[nH]4)cn3)CC2)cc1 | 54.5% | 66.8% | 76.6% | 84.9% | 89.9% | 85% | 36% | 77.3% | 102% | 60.2% | 93.1% | 35.3% | 69.9% | 85.6% | 93.6% | 99.3% | 50.2% | 84% | 52.1% | 53.9%
C#C[C@]1(O)CC[C@H]2[C@@H]3CC=C4c5sc(-c6ccc(OC)cc6)nc5CC[C@]4(C)[C@H]3CC[C@@]21C | 73.7% | 69.3% | 74.5% | 70.8% | 43.5% | 102% | 80.6% | 74.7% | 16.8% | 81.9% | 76.9% | 14.5% | 51% | 72.3% | -46.3% (active) | 58.9% | -36.6% (active) | 18.1% | 30.3% | 36.4%
CC(=O)Nc1ccc(NC(=O)Nc2cccc(-c3nc(-c4ccc(NC(=O)c5cccs5)cc4Cl)no3)c2)cc1C(F)(F)F | -60.2% (active) | -41.2% (active) | -8.96% (active) | -74.8% (active) | -59.4% (active) | -46.8% (active) | -39.6% (active) | -27.1% (active) | -43.4% (active) | -64.4% (active) | -15.4% (active) | 1.01% (active) | -84.3% (active) | -60.6% (active) | -85% (active) | -38.8% (active) | -62.9% (active) | -87.5% (active) | -58.4% (active) | -59.2% (active)
Clc1ccc(-c2csc(N/N=C/c3nc4ccccc4n3C3CC3)n2)cc1 | 98.5% | 91.5% | 98.5% | 106% | 105% | 105% | 93% | 95.5% | 109% | 104% | 113% | 107% | 96.3% | 96.7% | 107% | 94.7% | 96.5% | 99.4% | 91% | 91.9%
O=C1[C@@H]2Cc3c([nH]c4ccccc34)[C@H](c3c(Cl)cccc3Cl)N2C(=O)CN1C1CCN(Cc2c(F)cccc2F)CC1 | 92.9% | 78.7% | 89.1% | 92.9% | 55.6% | 75.9% | 93% | 92.3% | 99.2% | 90.6% | 58.8% | 66.3% | 64.9% | 69% | 65.4% | 76.1% | 101% | 52.2% | 99.1% | 75.2%
CCOC(=O)c1c(NCC(=O)Nc2cccc([N+](=O)[O-])c2)sc2c1CCCC2 | -70.8% (active) | -58.1% (active) | -29.2% (active) | -48.4% (active) | -51.5% (active) | -24.7% (active) | -67% (active) | -13.8% (active) | -32% (active) | -56.2% (active) | -15.2% (active) | 3.3% (active) | -63.9% (active) | -44% (active) | -84.6% (active) | -42.2% (active) | -90.2% (active) | -55.6% (active) | -27% (active) | -85.2% (active)
CC[C@]12C=CCN3CC[C@]4(C(=C(C(=O)OC)C1)Nc1cc5c(cc14)[C@@H]1[C@H](O5)[C@@H](O)[C@@]4(CC)CC(C(=O)OC)=C5Nc6cc(OC)ccc6[C@@]56CCN1[C@@H]46)[C@@H]32 | -44.5% (active) | -1.39% (active) | 15% | 24.1% | 5.78% (active) | 37.1% | -11.8% (active) | 20% | -9.86% (active) | -29.2% (active) | 22.6% | 9.45% (active) | 25% | 20.4% | -39.2% (active) | 14.9% | 15.4% | -4.82% (active) | 29.5% | 9.29% (active)
C#CCOc1ccc(/C=N/Nc2nc(-c3cc4cc(Br)cc(Br)c4oc3=O)cs2)cc1 | 94.6% | 93.8% | 103% | 105% | 101% | 89.3% | 95% | 97% | 99.7% | 100% | 96.1% | 90.7% | 109% | 96% | 114% | 84.8% | 91.4% | 84.4% | 106% | 98.2%
CCC(=O)Nc1cc(Nc2cc(NC3CC3)n3ncc(C#N)c3n2)ccc1C | 15.3% | 26.4% | 19.4% | 24.8% | 16.1% | 6.91% (active) | 27% | 26.9% | 42% | 30.4% | 44.7% | 22.9% | 30.8% | 19.5% | -8.35% (active) | 35% | 21.7% | 21.8% | 34.2% | 14.9%
CCOC(=O)c1nn(-c2ccc(C)cc2)c(=O)c2c(N)c(C#N)c(-c3ccc(OC)cc3)cc12 | 101% | 94.4% | 97.4% | 81.3% | 101% | 91.9% | 86.7% | 108% | 108% | 110% | 109% | 118% | 93.8% | 84.8% | 104% | 95.5% | 103% | 102% | 107% | 102%
COc1ccc(CN2C(=O)/C(=C/c3nc(CO)cs3)SC2=S)cc1 | 92.6% | 101% | 97.5% | 104% | 100% | 63.4% | 35.6% | 95.7% | 51.2% | 118% | 96.5% | 52.6% | 93.2% | 79.5% | 95.3% | 98.8% | 106% | 70.1% | 93.6% | 86.4%
